From the supplement of paper PMC10849652
Of roughly 7,900 targets only a part is listed; those with a hit were picked by preference. About 0.6% of all pairs of compound and target were hits.

Experiments:
Assay in all cases: log2 fold change, soluble protein after heating vs DMSO (PISA); higher = thermal stabilisation; K562 cells, 10 uM, 30 min; active = over 0.2 and 3.5 SD of the protein, either way, in both replicates (recomputed)
[1] = compound: CC1=C(C=C(C=C1)NC(=O)C2=CC(=CC=C2)C(C)(C)C#N)NC3=CC4=C(C=C3)N=CN(C4=O)C
In short: (§1)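 Soluble protein was defined as the supernatant after 21,000xg for 90 min. It came from K562 cells at 2×10^6 cells/mL given 10 μM compound for 30 min, heated in aliquots for 3 min across 48°C-58°C, pooled, and extracted in PBS with 0.5% NP-40 at 4°C, and was quantified by TMTpro 16plex LC-MS/MS with equalised channel sums. Thermal stability against control samples, from duplicates, is reported as log2 fold change.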

[2] = compound: CC1=C(C=C(C=C1)NC(=O)C2=CC(=CC=C2)N(C)C)NC(=O)C3=CC=C(C=C3)O
In short: as §1

[3] = compound: CC1=CC=C(C=C1)SC2=C3C=C(SC3=CN=C2)C(=O)N
In short: as §1

[4] = compound: CC1=NC(=CC=C1)C2=C(N=C(N2)C(C)(C)C)C3=CC4=NC=CN=C4C=C3
In short: as §1

Nexturastat A = compound: CCCCN(Cc1ccc(C(=O)NO)cc1)C(=O)Nc1ccccc1 [Nexturastat A]
In short: as §1

vemurafenib = compound: CCCS(=O)(=O)Nc1ccc(F)c(C(=O)c2c[nH]c3ncc(-c4ccc(Cl)cc4)cc23)c1F [vemurafenib]
In short: as §1

[5] = compound: CCCS(=O)(=O)Nc1ccc(F)c(C(=O)c2c[nH]c3ncc(Cl)cc23)c1F
In short: as §1

[6] = compound: CCCc1cc(C)[nH]c(=O)c1CNC(=O)c1cc(-c2ccnc(N3CCN(C)CC3)c2)cc2c1cnn2C(C)C
In short: as §1

givinostat = compound: CCN(CC)Cc1ccc2cc(COC(=O)Nc3ccc(C(=O)NO)cc3)ccc2c1 [givinostat]
In short: as §1

barasertib = compound: CCN(CCCOc1ccc2c(Nc3cc(CC(=O)Nc4cccc(F)c4)[nH]n3)ncnc2c1)CCOP(=O)(O)O [barasertib]
In short: as §1

[7] = compound: CC[C@@H]1C(=O)N(C)c2cnc(Nc3ccc(C(=O)NC4CCN(C)CC4)cc3OC)nc2N1C1CCCC1
In short: as §1

volasertib = compound: CC[C@@H]1C(=O)N(C)c2cnc(Nc3ccc(C(=O)N[C@H]4CC[C@H](N5CCN(CC6CC6)CC5)CC4)cc3OC)nc2N1C(C)C [volasertib]
In short: as §1

[8] = compound: CC[C@H](C)N1C=C(C2=C(C=C(C=C21)C3=CN=C(C=C3)N4CCNCC4)C(=O)NCC5=C(C=C(NC5=O)C)C)C
In short: as §1

epoxomicin = compound: CC[C@H](C)[C@@H](C(=O)N[C@@H]([C@@H](C)O)C(=O)N[C@@H](CC(C)C)C(=O)[C@]1(CO1)C)NC(=O)[C@H]([C@@H](C)CC)N(C)C(=O)C [epoxomicin]
In short: as §1

[9] = compound: CCn1c(C(=O)N(C2CC2)C2CC2)cc2c3c(ncn3C)c(Nc3cc(C)n(C)n3)nc21
In short: as §1

[10] = compound: CCn1cc(-c2ccnc3[nH]c(-c4cccc(CN(C)C)c4)cc23)c(-c2ccc(NC(=O)N(C)C)cc2)n1
In short: as §1

[11] = compound: CN(C)CC(=O)Nc1ccc2[nH]c(=O)c3ccccc3c2c1
In short: as §1

rosiglitazone = compound: CN(CCOC1=CC=C(C=C1)C[C@H]2C(=O)NC(=O)S2)C3=CC=CC=N3 (racemic) [rosiglitazone]
In short: as §1

[12] = compound: CN1C2=C(C3=C1C(=O)N(N=C3)CC4=CC(=CC=C4)N)SC(=C2)S(=O)C
In short: as §1

[13] = compound: CN1CCC(CNc2ccc3ncc(-c4cccc(OC(F)(F)F)c4)n3n2)CC1
In short: as §1

Measured: log2 fold change

IDH3A (UniProt P50213)
inactive: [1] -0.029 | [2] -0.003 | [3] 0.031 | [4] 0.015 | Nexturastat A -0.084 | vemurafenib 0.009 | [5] -0.009 | [6] -0.014 | givinostat -0.06 | barasertib -0.006 | [7] -0.031 | volasertib -0.01 | [8] 0.004 | epoxomicin 0.063 | [9] 0 | [10] -0.027 | [11] 0 | rosiglitazone 0.008 | [12] -0.064 | [13] 0.033

FIS1 (UniProt Q9Y3D6)
Sequence of UniProt Q9Y3D6 (Q9Y3D6 whole entry, looked up): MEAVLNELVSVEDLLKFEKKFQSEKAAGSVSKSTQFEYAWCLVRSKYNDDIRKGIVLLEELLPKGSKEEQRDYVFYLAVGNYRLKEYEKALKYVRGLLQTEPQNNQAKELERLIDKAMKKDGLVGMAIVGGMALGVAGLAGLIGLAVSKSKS
inactive: [1] -0.024 | [2] 0.006 | [3] 0 | [4] 0 | Nexturastat A -0.018 | vemurafenib 0.048 | [5] -0.046 | [6] -0.009 | givinostat -0.014 | barasertib -0.027 | [7] 0.005 | volasertib 0.046 | [8] -0.023 | epoxomicin -0.002 | [9] 0.025 | [10] 0.008 | [11] 0.01 | rosiglitazone 0.016 | [12] -0.189 | [13] -0.075

GSTO1 (UniProt P78417)
Sequence of UniProt P78417 (P78417 whole entry, looked up): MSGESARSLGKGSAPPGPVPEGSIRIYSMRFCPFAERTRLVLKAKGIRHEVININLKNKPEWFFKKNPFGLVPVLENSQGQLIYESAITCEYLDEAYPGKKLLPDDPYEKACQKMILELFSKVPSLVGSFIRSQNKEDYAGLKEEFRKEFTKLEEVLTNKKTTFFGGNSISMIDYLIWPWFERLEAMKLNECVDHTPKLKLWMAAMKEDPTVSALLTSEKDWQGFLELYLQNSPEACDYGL
inactive: [1] -0.031 | [2] 0.002 | [3] 0.03 | [4] 0.03 | Nexturastat A -0.121 | vemurafenib 0.02 | [5] 0.017 | [6] 0.15 | givinostat -0.043 | barasertib 0.016 | [7] 0.005 | volasertib 0.08 | [8] 0.009 | epoxomicin 0.013 | [9] 0.036 | [10] -0.052 | [11] -0.007 | rosiglitazone 0.018 | [12] -0.082 | [13] 0.084

GLUD2 (UniProt P49448)
Sequence of UniProt P49448 (P49448 whole entry, looked up): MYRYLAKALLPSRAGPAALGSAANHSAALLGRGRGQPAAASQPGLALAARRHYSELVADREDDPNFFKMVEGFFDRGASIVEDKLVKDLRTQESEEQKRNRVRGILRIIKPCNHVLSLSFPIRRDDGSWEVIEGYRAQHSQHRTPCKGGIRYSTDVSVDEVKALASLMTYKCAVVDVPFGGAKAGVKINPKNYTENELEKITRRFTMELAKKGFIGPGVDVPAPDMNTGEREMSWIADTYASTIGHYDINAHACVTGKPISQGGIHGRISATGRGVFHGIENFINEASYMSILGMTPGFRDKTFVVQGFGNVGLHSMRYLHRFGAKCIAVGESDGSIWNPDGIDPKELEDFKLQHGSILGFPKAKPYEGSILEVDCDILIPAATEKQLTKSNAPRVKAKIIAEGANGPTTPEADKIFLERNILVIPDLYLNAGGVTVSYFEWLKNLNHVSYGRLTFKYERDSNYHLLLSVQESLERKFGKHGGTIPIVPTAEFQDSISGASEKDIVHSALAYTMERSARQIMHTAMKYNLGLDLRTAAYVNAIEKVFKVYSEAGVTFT
inactive: [1] 0.104 | [2] 0.006 | [3] -0.062 | [4] -0.015 | Nexturastat A -0.045 | vemurafenib 0.017 | [5] 0.006 | [6] 0.238 | givinostat -0.107 | barasertib 0.015 | [7] 0.13 | volasertib 0.252 | [8] 0.068 | epoxomicin -0.07 | [9] 0.034 | [10] -0.219 | [11] 0.021 | rosiglitazone 0.002 | [12] -0.022 | [13] 0.071

GOLGB1 isoform 2 (UniProt Q14789)
Sequence of UniProt Q14789 (Q14789 whole entry, looked up): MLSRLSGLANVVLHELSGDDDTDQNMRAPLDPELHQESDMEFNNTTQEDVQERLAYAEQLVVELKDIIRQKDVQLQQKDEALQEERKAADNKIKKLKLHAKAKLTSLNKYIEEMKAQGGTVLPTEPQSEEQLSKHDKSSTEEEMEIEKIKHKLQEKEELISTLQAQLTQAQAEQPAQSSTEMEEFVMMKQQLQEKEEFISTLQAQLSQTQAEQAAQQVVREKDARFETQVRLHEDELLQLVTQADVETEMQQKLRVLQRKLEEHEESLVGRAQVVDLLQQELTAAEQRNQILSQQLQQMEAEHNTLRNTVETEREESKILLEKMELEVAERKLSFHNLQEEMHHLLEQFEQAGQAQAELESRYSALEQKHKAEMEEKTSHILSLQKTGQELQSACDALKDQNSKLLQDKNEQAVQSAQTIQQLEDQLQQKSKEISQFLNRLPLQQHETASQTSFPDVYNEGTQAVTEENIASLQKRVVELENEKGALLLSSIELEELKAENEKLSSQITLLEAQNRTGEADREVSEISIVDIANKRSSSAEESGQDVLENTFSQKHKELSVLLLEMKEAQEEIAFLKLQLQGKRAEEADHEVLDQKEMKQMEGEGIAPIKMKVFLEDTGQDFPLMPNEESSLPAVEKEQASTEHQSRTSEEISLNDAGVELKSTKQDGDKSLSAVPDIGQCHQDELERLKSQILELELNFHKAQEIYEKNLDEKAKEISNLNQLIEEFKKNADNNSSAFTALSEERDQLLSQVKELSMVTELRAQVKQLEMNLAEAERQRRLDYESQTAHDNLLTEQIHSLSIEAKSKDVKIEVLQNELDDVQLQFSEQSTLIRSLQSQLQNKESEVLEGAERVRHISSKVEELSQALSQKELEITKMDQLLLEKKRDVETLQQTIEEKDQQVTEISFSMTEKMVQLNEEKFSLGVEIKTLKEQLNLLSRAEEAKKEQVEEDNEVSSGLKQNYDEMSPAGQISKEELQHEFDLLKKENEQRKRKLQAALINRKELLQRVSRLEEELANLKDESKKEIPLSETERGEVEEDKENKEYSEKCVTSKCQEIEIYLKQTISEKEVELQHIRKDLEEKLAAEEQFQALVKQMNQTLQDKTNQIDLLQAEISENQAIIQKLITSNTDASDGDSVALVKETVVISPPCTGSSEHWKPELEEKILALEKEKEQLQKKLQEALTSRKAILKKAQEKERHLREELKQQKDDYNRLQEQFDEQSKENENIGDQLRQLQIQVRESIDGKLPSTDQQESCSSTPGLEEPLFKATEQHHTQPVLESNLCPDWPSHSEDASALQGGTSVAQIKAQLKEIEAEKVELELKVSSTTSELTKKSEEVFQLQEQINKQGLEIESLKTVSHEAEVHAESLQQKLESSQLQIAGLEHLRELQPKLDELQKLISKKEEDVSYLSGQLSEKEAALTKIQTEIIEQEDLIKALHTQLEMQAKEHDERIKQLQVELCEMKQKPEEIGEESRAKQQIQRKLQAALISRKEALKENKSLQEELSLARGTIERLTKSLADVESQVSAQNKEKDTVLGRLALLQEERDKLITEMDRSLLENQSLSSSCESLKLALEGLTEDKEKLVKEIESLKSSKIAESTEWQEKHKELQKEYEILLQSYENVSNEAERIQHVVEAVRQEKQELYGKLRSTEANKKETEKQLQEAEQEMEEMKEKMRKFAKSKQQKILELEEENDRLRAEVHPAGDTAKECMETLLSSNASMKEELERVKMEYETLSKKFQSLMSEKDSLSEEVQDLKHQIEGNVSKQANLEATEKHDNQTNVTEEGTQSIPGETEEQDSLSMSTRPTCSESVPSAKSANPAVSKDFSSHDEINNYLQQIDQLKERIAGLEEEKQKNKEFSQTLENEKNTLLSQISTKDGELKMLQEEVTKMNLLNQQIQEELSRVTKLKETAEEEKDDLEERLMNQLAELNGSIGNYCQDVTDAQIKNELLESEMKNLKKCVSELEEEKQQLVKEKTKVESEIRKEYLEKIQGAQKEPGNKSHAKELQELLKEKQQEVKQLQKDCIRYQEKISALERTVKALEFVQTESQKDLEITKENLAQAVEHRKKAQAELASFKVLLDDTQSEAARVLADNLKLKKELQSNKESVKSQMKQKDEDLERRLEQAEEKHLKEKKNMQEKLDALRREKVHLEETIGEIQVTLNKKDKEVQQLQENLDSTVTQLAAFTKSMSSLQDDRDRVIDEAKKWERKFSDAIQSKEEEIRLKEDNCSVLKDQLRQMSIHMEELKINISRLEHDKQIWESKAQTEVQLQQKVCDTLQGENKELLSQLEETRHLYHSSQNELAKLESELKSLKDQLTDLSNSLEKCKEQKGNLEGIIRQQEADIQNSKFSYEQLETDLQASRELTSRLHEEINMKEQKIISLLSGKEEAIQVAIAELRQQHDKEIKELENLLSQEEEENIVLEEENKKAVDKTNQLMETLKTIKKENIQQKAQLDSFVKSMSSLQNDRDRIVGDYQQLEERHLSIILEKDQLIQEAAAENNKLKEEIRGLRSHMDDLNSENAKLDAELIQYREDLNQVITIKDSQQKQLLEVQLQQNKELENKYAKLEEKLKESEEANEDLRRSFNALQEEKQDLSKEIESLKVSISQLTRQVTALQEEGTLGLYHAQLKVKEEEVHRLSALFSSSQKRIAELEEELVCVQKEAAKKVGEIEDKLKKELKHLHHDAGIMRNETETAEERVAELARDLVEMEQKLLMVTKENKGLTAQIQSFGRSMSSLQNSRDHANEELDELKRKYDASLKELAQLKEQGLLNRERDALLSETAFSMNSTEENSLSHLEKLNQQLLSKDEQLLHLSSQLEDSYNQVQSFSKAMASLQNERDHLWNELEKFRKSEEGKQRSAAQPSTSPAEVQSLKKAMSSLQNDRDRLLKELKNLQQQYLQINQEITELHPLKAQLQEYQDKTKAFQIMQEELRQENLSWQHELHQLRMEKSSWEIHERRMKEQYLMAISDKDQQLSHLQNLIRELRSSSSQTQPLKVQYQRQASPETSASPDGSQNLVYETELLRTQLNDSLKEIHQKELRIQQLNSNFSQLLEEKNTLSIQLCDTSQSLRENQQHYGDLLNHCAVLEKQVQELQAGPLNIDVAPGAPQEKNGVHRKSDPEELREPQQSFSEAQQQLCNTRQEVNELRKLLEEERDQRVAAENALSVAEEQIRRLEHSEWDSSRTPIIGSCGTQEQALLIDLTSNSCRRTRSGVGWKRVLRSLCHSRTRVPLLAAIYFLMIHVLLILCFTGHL
inactive: [1] 0.033 | [2] -0.057 | [3] -0.09 | [4] -0.033 | Nexturastat A 0.177 | vemurafenib -0.085 | [5] -0.07 | [6] -0.047 | givinostat 0 | barasertib -0.07 | [7] 0.009 | volasertib -0.17 | [8] -0.052 | epoxomicin -0.185 | [9] 0.082 | [10] 0.05 | [11] -0.061 | rosiglitazone 0.004 | [12] 0.148 | [13] -0.009

FKBP7 (UniProt Q9Y680)
inactive: [1] -0.052 | [2] 0.001 | [3] -0.034 | [4] -0.074 | Nexturastat A 0.002 | vemurafenib -0.031 | [5] -0.097 | [6] -0.025 | givinostat 0.002 | barasertib 0.044 | [7] 0.035 | volasertib 0.021 | [8] 0.015 | epoxomicin -0.04 | [9] 0.003 | [10] 0.026 | [11] -0.042 | rosiglitazone -0.054 | [12] -0.001 | [13] 0.191

HDHD2 (UniProt Q9H0R4)
active: Nexturastat A -0.316
inactive: [1] 0.059 | [2] 0.028 | [3] 0.023 | [4] 0.014 | vemurafenib 0.02 | [5] 0.007 | [6] -0.028 | givinostat 0.007 | barasertib 0.011 | [7] 0.011 | volasertib 0.049 | [8] -0.007 | epoxomicin 0.073 | [9] -0.012 | [10] -0.063 | [11] 0.053 | rosiglitazone 0.017 | [12] -0.058 | [13] -0.096

IFT80 isoform 3 (UniProt Q9P2H3)
inactive: [1] -0.023 | [2] 0.038 | [3] 0.004 | [4] 0.005 | Nexturastat A -0.021 | vemurafenib -0.042 | [5] 0.039 | [6] -0.013 | givinostat -0.104 | barasertib -0.004 | [7] 0.039 | [8] 0.072 | epoxomicin 0.053 | [9] 0.008 | [10] -0.09 | [11] 0.095 | rosiglitazone 0.028 | [12] -0.084 | [13] -0.157
active: volasertib -0.232

GTF2E2 (UniProt P29084)
active: volasertib -0.265
inactive: [1] 0.045 | [2] -0.068 | [3] -0.01 | [4] 0.02 | Nexturastat A 0.082 | vemurafenib 0.057 | [5] -0.039 | [6] 0.055 | givinostat 0.059 | barasertib 0.035 | [7] -0.11 | [8] 0.105 | epoxomicin 0.099 | [9] -0.036 | [10] 0.001 | [11] 0.069 | rosiglitazone 0.017 | [12] 0.027 | [13] -0.103

GBF1 (UniProt Q92538)
active: volasertib -0.474
inactive: [1] -0.049 | [2] -0.071 | [3] -0.012 | [4] -0.028 | Nexturastat A 0.078 | vemurafenib 0.028 | [5] 0.059 | [6] 0.014 | givinostat 0.07 | barasertib 0.028 | [7] -0.086 | [8] 0.059 | epoxomicin -0.007 | [9] -0.07 | [10] -0.013 | [11] 0.069 | rosiglitazone 0.081 | [12] 0.081 | [13] -0.212

GTF3C5 isoform 3 (UniProt Q9Y5Q8)
inactive: [1] 0.058 | [2] -0.022 | [3] 0.088 | [4] 0.007 | Nexturastat A 0.136 | vemurafenib 0.101 | [5] 0.056 | [6] 0.061 | givinostat 0.045 | barasertib 0.08 | [7] -0.188 | volasertib -0.157 | [8] 0.213 | epoxomicin -0.011 | [9] 0.029 | [10] -0.034 | [11] 0.078 | rosiglitazone 0.017 | [12] -0.025 | [13] 0.03

HMGN2 (UniProt P05204)
inactive: [1] 0.115 | [2] 0.097 | [3] -0.038 | [4] 0.047 | Nexturastat A -0.016 | vemurafenib 0.032 | [5] -0.058 | [6] -0.078 | givinostat -0.019 | barasertib 0.047 | [7] -0.083 | volasertib 0.073 | [8] -0.109 | epoxomicin -0.082 | [9] 0.054 | [10] -0.041 | [11] -0.081 | rosiglitazone -0.041 | [12] 0.02 | [13] 0.071

FECH isoform 2 (UniProt P22830)
inactive: [1] 0.45 | [2] 0.162 | [3] -0.16 | [4] -0.006 | Nexturastat A -0.123 | vemurafenib 0.022 | [5] -0.167 | [6] 0.367 | givinostat -0.238 | barasertib -0.049 | [7] 0.399 | volasertib 0.368 | [8] 0.037 | epoxomicin -0.088 | [9] 0.251 | [10] 0.203 | [11] 0.001 | rosiglitazone 0 | [12] -0.123 | [13] 0.163

FKBP3 (UniProt Q00688)
inactive: [1] 0.024 | [2] 0 | [3] 0.009 | [4] 0.122 | Nexturastat A -0.002 | vemurafenib -0.015 | [5] -0.041 | [6] -0.013 | givinostat -0.023 | barasertib -0.02 | [7] 0.006 | volasertib 0.075 | [8] 0.03 | epoxomicin 0.037 | [9] 0 | [10] -0.001 | [11] 0.001 | rosiglitazone -0.002 | [12] -0.065 | [13] 0.015

HADHA (UniProt P40939)
Sequence of UniProt P40939 (P40939 whole entry, looked up): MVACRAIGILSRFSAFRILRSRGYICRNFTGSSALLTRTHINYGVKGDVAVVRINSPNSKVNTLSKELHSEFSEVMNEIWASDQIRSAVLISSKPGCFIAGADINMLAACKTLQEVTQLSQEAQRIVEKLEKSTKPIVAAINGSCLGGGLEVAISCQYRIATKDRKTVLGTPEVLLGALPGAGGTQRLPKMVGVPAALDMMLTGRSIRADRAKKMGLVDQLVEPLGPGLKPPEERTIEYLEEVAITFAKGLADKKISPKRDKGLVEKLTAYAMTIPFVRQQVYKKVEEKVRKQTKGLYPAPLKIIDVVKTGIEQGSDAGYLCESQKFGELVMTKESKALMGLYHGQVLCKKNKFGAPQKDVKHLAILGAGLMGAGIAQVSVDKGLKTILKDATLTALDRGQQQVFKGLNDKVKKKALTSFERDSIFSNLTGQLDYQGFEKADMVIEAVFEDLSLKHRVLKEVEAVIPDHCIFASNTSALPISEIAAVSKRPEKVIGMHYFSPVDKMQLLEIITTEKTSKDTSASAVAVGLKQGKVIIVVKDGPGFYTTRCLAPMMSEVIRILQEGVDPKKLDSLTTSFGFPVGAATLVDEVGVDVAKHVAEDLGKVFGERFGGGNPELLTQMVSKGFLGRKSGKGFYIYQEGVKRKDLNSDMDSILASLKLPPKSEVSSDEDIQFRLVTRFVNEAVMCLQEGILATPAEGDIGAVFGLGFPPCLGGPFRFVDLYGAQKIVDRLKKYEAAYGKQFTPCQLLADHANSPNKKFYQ
inactive: [1] 0.307 | [2] -0.203 | [3] 0 | [4] -0.022 | Nexturastat A -0.1 | vemurafenib -0.017 | [5] -0.006 | [6] 0.1 | givinostat 0.044 | barasertib -0.013 | [7] 0.03 | volasertib 0.469 | [8] 0.107 | epoxomicin 0.055 | [9] 0.231 | [10] -0.233 | [11] 0.023 | rosiglitazone -0.019 | [12] -0.053 | [13] -0.334

HIKESHI (UniProt Q53FT3)
inactive: [1] -0.138 | [2] -0.051 | [3] 0.003 | [4] -0.011 | Nexturastat A -0.037 | vemurafenib 0.027 | [5] 0.003 | [6] -0.033 | givinostat -0.008 | barasertib 0.011 | [7] -0.116 | volasertib -0.178 | [8] 0.022 | epoxomicin -0.013 | [9] -0.015 | [10] 0.001 | [11] 0.008 | rosiglitazone 0.035 | [12] -0.018 | [13] 0.077
